Screens from PubChem BioAssay.
G9a block = blocks human histone lysine methyltransferase G9a. Q96KQ7. G9a H3K9 monomethylation, AlphaScreen, 2 h. Potency, µM (titrated, usually from 102 µM), for inactives: at the highest dose activity, negative = inhibition, most hits filed as inhibitors. 8.8% of 350,000 active; further: potency means the concentration at half of the fitted maximal effect; on the % scale 0 is the no-effect control and ±100 the full control effect; nearly all actives have a fitted effect of over 75% in size
Target sequence (Q96KQ7 913-1193 limits assumed): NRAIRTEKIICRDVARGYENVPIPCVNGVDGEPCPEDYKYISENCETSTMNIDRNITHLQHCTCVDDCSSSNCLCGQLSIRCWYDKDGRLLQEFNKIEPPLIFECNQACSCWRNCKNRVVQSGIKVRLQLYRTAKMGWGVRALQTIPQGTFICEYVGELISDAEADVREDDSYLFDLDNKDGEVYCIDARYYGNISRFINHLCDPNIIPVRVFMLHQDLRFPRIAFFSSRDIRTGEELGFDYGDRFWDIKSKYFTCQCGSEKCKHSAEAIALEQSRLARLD
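Using a bead-based AlphaScreen, monomethylated H3K9 product from 2 h room-temperature reactions (G9a 20 nM, peptide 500 nM, SAM 20 uM) was detected with 0.5 ug/mL rabbit anti-H3K9me1 antibody.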
BAZ2B block = BAZ2B (human) inhibition. AlphaScreen BAZ2B-H3K14Ac peptide displacement. Potency, µM (top dose mostly 114 µM), without a hit: top-dose activity change, negative = inhibition, hits mostly inhibitors. 4.4% of 360,000 active. AID 504333; further: potency means the concentration at half of the fitted maximal effect; on the % scale 0 is the no-effect control and ±100 the full control effect; nearly all actives have a fitted effect of over 60% in size
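Compounds, titrated to a top concentration of 110 uM, were incubated 30 min at room temperature with preformed BAZ2B/acetyl-K14 H3 peptide complex (50 nM each). Proximity signal was measured by AlphaScreen after 20 min with beads.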
PI5P4K alpha inh = blocks human PI5P4K alpha kinase activity; P48426; PI5P4Kalpha enzyme, ADP-Glo luminescence, 60 min; stronger effect = lower value; max response, %; 1.2% of 330,000 active; AID 652105; active means max response of -50% or lower; inconclusive means between -30% and -50%; inactive means -30% or higher; further: value at the top dose of about 77 µM; on the % scale 0 is the no-effect control and ±100 the full control effect
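ADP-Glo luminescence end-point after a 60 min room-temperature kinase reaction. PI5P4Kalpha and substrate in HEPES pH 7.4 buffer with EGTA, 0.1% CHAPS and 5% DMSO; ATP at 5 microM final.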
HP1b binding inh = HP1-beta chromodomain-methylated histone interaction inhibition; P83916; AlphaScreen HP1-beta / biotin-H3K9me3 peptide binding; Potency, µM (top dose mostly 114 µM), inactives show at the top dose activity change, negative = inhibition, hits mostly inhibitors; 0.56% of 390,000 active; AID 540317; further: potency means the concentration at half of the fitted maximal effect; nearly all actives have a fitted effect of over 70% in size
Target sequence (P83916 whole entry, looked up): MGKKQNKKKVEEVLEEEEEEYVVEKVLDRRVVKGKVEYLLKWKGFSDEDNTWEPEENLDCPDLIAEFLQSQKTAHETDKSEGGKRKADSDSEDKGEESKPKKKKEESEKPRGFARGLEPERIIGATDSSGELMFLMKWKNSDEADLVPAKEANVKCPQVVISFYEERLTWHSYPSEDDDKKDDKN
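HP1-beta protein (50 nM final) preincubated 30 min at room temperature with biotinylated H3(1-18)K9me3 peptide (50 nM) in PBS pH 7.4, 0.01% Tween-20, then compound added for 30 min. AlphaScreen streptavidin donor/nickel chelate acceptor beads (10 ug/mL final), 30 min dark, luminescence read.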
PLK1 PBD inh = PLK1 (human) polo-box domain binding inhibition; Potency, µM, inactives show max response, negative = inhibition, hits mostly inhibitors; P53350; Plk1 PBD binding of FITC phosphopeptide, fluorescence polarization; 2.8% of 360,000 active; further: potency means the concentration at half of the fitted maximal effect; series mostly up to about 57 µM; on the % scale 0 is the no-effect control and ±100 the full control effect; nearly all actives have a fitted effect of over 65% in size
JMJD2A Tudor = inhibitors of human JMJD2A Tudor domain; Potency, µM (titrated, usually from 114 µM), without a hit: at the highest dose activity change, negative = inhibition, usual class: inhibitors; 4.4% of 390,000 active; AlphaScreen JMJD2A-Tudor / H3K4me3 peptide binding; AID 504339; O75164; further: potency means the concentration at half of the fitted maximal effect; on the % scale 0 is the no-effect control and ±100 the full control effect; nearly all actives have a fitted effect of over 50% in size
An asterisk follows results filed as active; u = inconclusive; x = not tested or not shown; [ ] = remark or other dose. This is a sample that favours compounds with a hit; in the whole collection about 12% have one here. Unless noted, the call rests on the fitted dose curve; in most records, active means well fitted curve in the direction sought with a large enough effect; inconclusive means small, poorly fitted or top-dose-only effect, or another doubt; inactive means no such curve, though single readings can be large; an effect the other way counts as inactive or inconclusive.

SMILES | G9a block | BAZ2B block | PI5P4K alpha inh | HP1b binding inh | PLK1 PBD inh | JMJD2A Tudor
COc1ccc(NC(=O)c2cc(-c3ccc(C)o3)nc3ccccc23)cc1OC | u | -30.7% | -52.9* | -14.4% | u | 56.2µM*
CCOC(=O)C1CCCN(S(=O)(=O)c2ccc3ccccc3c2)C1 (stereo not drawn) | -7.2%[12.7 µM] | -3.7% | 4.1 | 64.5% | -1.1% | 32.4%
Cn1c(=O)c2c(ncn2CC(=O)Nc2cccc(S(=O)(=O)Nc3ccccc3F)c2)n(C)c1=O | x | -4.5% | -23.8 | u | 29.9µM* | -2.1%
Nc1ccc(S(=O)(=O)NNC(=O)C(=O)NNc2ccccc2)cc1 | 1.78µM* | -39.0% | -8.5 | 22.8% | -7.2% | -4.1%
CC(=O)N1CCN(c2ccc(NCc3cccc(C)c3)cc2)CC1 | u | u | x | -12.4% | x | u
O=C(Cc1ccccc1)N(Cc1cccnc1)c1nc2ccc(F)cc2s1 | 10.0%[59 µM] | -4.4% | x | 50.2% | x | -1.3%
Oc1ccc(CCNc2c3ccccc3nc3ccccc23)cc1O | -1.2%[0.501 µM] | u | -10.5 | 14.1% | 26.7µM* | 28.2µM*
CCN(CC)S(=O)(=O)c1ccc2c(c1)nc(-c1ccccn1)n2C | 10µM* | 3.7% | -9.6 | 2.0% | -18.0% | 31.6µM*
O=C(Nc1ccccc1F)c1ccc(CN2CCN(c3ccccc3)CC2)cc1 | 79.4µM* | -38.9% | 2.0 | -2.4% | -9.8% | u
C[C@@H](N)C(=O)NC[C@H]1CC[C@H](C(=O)N[C@@H](Cc2ccccc2)C(=O)O)CC1 | -0.4% | 0.0% | 2.7 | 69.5% | -13.7% | -1.4%
CCN(CC)S(=O)(=O)c1ccc2oc(SCC(=O)Nc3cc(C)on3)nc2c1 | 7.1%[0.501 µM] | 6.3% | -26.2 | -56.1% | 5.97µM* | u
CCCn1nnnc1NCc1c(F)cccc1Cl | 10.0% | -1.7% | -15.5 | -2.5% | 8.44µM* | u
COc1cc(/C=C2\C(=N)N3N=C(S(C)(=O)=O)SC3=NC2=O)cc(OC)c1OCCOc1ccccc1C | u | 56.2µM* | u | u | 29.9µM* | 79.4µM*
CC(C)OC(=O)c1cccnc1SCc1cc(=O)n2ccccc2n1 | 50.1µM* | -7.9% | x | 53.8% | -24.9% | -7.7%
O=C(O)CCC(=O)Nc1ccc(C(=O)N2CCCCC2)cc1 | 28.5% | -1.3% | x | 13.6% | -3.4% | -6.4%
CCCCN1C(=O)/C(=C/C=C2\N(C)c3ccccc3C2(C)C)SC1=S | u | 8.91µM* | x | x | x | x
Cc1oc(C(=O)O)cc1CSCc1ccoc1C(=O)O | 44.7µM* | u | -16.3 | 12.9% | -28.3% | u
Cc1ccccc1CNC(=O)CCCn1c(=O)c2cccn2c2cccnc21 | -1.4%[59 µM] | -24.9% | x | 7.6% | x | -29.3%
O=C(O)c1csc(-c2cccs2)n1 | 79.4µM* | -17.6% | 0.5 | 21.6% | 8.7% | -7.5%
CC(=O)c1cccc(NC(=O)CCS(=O)(=O)c2cccc3nsnc23)c1 | 10µM* | -3.6% | -8.4 | -38.0% | 23.8µM* | -27.5%[57.1 µM]
Cc1ccc(-c2nn(-c3ccc(F)cc3)cc2C(=O)N(C)CC(=O)Nc2ccc(N3CCOCC3)cc2)cc1 | 39.8µM* | -5.2% | 0.3 | 10.3% | 3.0% | -6.5%
CC12CCC(C(=O)N(CCCCN3CCN(Cc4ccccc4)CC3)C1=O)C2(C)C (stereo not drawn) | 56.2µM* | -15.6% | 4.0 | -6.2% | -9.0% | u
Cc1ccccc1-c1nc(S(=O)(=O)c2ccccc2)c(N2CCCC2)o1 | x | x | -0.8 | 43.2% | -9.7% | -11.1%
COc1ccc(C(CCN2CCCC2)c2c(O)cc(OC)cc2OC)cc1 (stereo not drawn) | 11.0%[59 µM] | u | -2.5 | -2.9% | -0.1% | -23.9%
O=C1CSC(=S)N1/N=C/c1ccc2c(c1)OCCO2 | u | u | -57.4* | -8.8% | u | u
SMILES | G9a block | BAZ2B block | PI5P4K alpha inh | HP1b binding inh | PLK1 PBD inh | JMJD2A Tudor
O=C(COC(=O)Cc1c[nH]c2ccccc12)Nc1cccc(Br)c1 | x | x | 3.6 | x | -10.5% | x
N#C/C(=C/c1ccc(OCc2ccc(C(=O)O)cc2)cc1)C(=O)Nc1ccccc1 | 50.1µM* | 79.4µM* | -7.0 | 0.9% | u | 25.1µM*
Cc1ccc(NC(=O)CN(C)C(=O)c2cccc(S(=O)(=O)N3CCc4ccccc43)c2)cc1 | u | 0.9% | -2.0 | 39.4% | 2.1% | -23.2%
O=c1[nH]c2ccc(NC(=S)Nc3ccccc3Cl)cc2[nH]1 | 14.1µM* | -3.9% | -8.9 | 0.8% | -10.5% | -5.6%
O=C1C(Cl)=C(NCCN2CCCCC2)C(=O)c2ccccc21 | 50.1µM* | u | 5.5 | -25.2% | -12.6% | u
Cc1ccc(S(=O)(=O)CC(c2ccccc2)N2CCCCC2)cc1 (stereo not drawn) | 50.1µM* | -12.7% | -4.2 | 36.4% | -14.1% | -6.9%
O=C(Nc1ccc(Nc2ccccc2)cc1)c1ccccc1F | x | u | 0.0 | 2.2% | -10.1% | u
c1ccc(Cc2ccc(OCCn3cncn3)cc2)cc1 | -33.7% | -2.0% | 0.8 | 47.1% | 0.4% | 3.8%
CCSc1nnc(-c2ccncc2)o1 | 32.8% | -24.3% | x | 14.6% | 1.2% | -22.4%
Cc1cccc(-c2nc(SCc3cc(=O)c4c(C)cc(C)cc4[nH]3)n[nH]2)c1 | 19.4%[59 µM] | -5.6% | x | 18.7%[57 µM] | x | -16.6%
C/C=C1\COC(C(=O)NCCOCCO)(C(F)(F)F)C=C1C=C1CCCCC1 (stereo not drawn) | x | x | x | 36.5% | x | -15.2%
CC(C)c1ccc2c(c1)C(c1ccc(N3CCOCC3)cc1)=NNC(c1cccs1)=N2 | 44.7µM* | u | 2.4 | -16.7% | 3.0% | u
Cc1[nH]c(-c2ccccn2)nc(=S)c1Cl | -112.2%[59 µM] | -35.1% | -27.4 | -21.6% | 29.9µM* | -33.8%
Cc1cccc(CS(=O)(=O)Cc2ccc(C(=O)NCc3ccc(F)cc3)o2)c1 | 12.7%[59 µM] | 8.9% | x | 13.7% | x | -7.3%
CCc1cccc(OCC(=O)Nc2ccc(S(=O)(=O)N3CCCC3)cc2)c1 | 40.2% | 0.2% | 2.8 | 37.9% | -12.3% | -5.3%
CC(C)CCn1c(SCCc2ccccc2)nc2c1c(=O)[nH]c(=O)n2C | u | 2.0% | -1.3 | -16.6% | u | -18.9%
O=C(CSc1cccc[n+]1[O-])c1cccs1 | 17.8µM* | -12.0% | 4.6 | 15.0% | 23.8µM* | -9.2%
CCc1ccc(N2CC(c3nc4ccccc4n3Cc3ccccc3C)CC2=O)cc1 (stereo not drawn) | 1.7%[59 µM] | -26.4% | x | 9.6% | x | -19.9%
Cn1c(=O)c(NCCc2ccccc2)c2c3c(cccc31)C(=O)c1ccccc1-2 | 92.4%[59 µM] | 25.9% | 2.0 | 119.8% | 3.77µM* | 30.1%
